Test results taken from the supplement of paper PMC10849652.
Of roughly 7,900 targets only a part is listed; those with a hit were picked by preference. About 0.6% of all pairs of compound and target were hits. A number with no mark means an inactive call.

Experiments:
Assay in all cases: log2 fold change, soluble protein after heating vs DMSO (PISA); higher = thermal stabilisation; K562 cells, 10 uM, 30 min; active = over 0.2 and 3.5 SD of the protein, either way, in both replicates (recomputed)
[1] = compound: CC[C@@H]1C(=O)N(C)c2cnc(Nc3ccc(C(=O)NC4CCN(C)CC4)cc3OC)nc2N1C1CCCC1
Method in brief: (§1)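 Aliquots of K562 cells (2×10^6 cells/mL) treated with 10 μM compound for 30 min were heated for 3 min over 48°C-58°C. After pooling and extraction in PBS with 0.5% NP-40 at 4°C, soluble protein from a 21,000xg, 90 min spin was quantified by TMTpro 16plex LC-MS/MS with channel sums equalised. Thermal stability is expressed against control samples, from duplicates, as a log2 fold change.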

volasertib = compound: CC[C@@H]1C(=O)N(C)c2cnc(Nc3ccc(C(=O)N[C@H]4CC[C@H](N5CCN(CC6CC6)CC5)CC4)cc3OC)nc2N1C(C)C [volasertib]
Method in brief: as §1

[2] = compound: CC[C@H](C)N1C=C(C2=C(C=C(C=C21)C3=CN=C(C=C3)N4CCNCC4)C(=O)NCC5=C(C=C(NC5=O)C)C)C
Method in brief: as §1

epoxomicin = compound: CC[C@H](C)[C@@H](C(=O)N[C@@H]([C@@H](C)O)C(=O)N[C@@H](CC(C)C)C(=O)[C@]1(CO1)C)NC(=O)[C@H]([C@@H](C)CC)N(C)C(=O)C [epoxomicin]
Method in brief: as §1

[3] = compound: CCn1c(C(=O)N(C2CC2)C2CC2)cc2c3c(ncn3C)c(Nc3cc(C)n(C)n3)nc21
Method in brief: as §1

[4] = compound: CCn1cc(-c2ccnc3[nH]c(-c4cccc(CN(C)C)c4)cc23)c(-c2ccc(NC(=O)N(C)C)cc2)n1
Method in brief: as §1

[5] = compound: CN(C)CC(=O)Nc1ccc2[nH]c(=O)c3ccccc3c2c1
Method in brief: as §1

rosiglitazone = compound: CN(CCOC1=CC=C(C=C1)C[C@H]2C(=O)NC(=O)S2)C3=CC=CC=N3 (racemic) [rosiglitazone]
Method in brief: as §1

[6] = compound: CN1C2=C(C3=C1C(=O)N(N=C3)CC4=CC(=CC=C4)N)SC(=C2)S(=O)C
Method in brief: as §1

[7] = compound: CN1CCC(CNc2ccc3ncc(-c4cccc(OC(F)(F)F)c4)n3n2)CC1
Method in brief: as §1

Chain of UniProt O43815 (O43815 whole entry, looked up): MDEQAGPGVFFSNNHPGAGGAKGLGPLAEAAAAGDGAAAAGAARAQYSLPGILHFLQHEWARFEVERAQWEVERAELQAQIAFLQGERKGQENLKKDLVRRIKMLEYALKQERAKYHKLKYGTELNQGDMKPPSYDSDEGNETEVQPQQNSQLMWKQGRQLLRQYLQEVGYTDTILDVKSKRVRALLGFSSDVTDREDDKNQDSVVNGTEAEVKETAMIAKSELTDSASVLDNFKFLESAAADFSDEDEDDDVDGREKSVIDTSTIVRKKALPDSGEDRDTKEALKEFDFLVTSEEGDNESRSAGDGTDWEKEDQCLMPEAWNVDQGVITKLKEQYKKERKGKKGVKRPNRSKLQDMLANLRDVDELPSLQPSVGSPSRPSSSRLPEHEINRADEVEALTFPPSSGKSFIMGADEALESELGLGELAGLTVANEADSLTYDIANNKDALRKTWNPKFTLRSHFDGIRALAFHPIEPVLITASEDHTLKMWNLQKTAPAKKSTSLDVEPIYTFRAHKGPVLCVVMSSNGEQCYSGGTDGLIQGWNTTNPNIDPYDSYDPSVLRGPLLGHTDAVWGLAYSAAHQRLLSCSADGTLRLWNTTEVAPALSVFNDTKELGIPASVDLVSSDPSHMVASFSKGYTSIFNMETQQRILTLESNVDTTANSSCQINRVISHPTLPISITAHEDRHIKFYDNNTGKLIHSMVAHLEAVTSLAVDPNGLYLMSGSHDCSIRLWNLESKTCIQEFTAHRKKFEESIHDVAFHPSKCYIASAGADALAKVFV
Chain of UniProt Q9Y5X3 (Q9Y5X3 whole entry, looked up): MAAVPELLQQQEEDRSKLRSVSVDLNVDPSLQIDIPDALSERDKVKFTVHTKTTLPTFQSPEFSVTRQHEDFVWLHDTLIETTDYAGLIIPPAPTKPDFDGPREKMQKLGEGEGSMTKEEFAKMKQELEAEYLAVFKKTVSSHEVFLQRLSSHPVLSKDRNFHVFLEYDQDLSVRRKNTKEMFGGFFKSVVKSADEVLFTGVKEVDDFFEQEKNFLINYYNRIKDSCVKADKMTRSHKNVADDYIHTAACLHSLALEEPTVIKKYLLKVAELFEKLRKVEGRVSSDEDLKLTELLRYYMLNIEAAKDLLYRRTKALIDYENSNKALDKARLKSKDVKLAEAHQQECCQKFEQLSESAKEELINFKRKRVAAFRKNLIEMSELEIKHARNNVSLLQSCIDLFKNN
Chain of UniProt Q9NRS6 (Q9NRS6 whole entry, looked up): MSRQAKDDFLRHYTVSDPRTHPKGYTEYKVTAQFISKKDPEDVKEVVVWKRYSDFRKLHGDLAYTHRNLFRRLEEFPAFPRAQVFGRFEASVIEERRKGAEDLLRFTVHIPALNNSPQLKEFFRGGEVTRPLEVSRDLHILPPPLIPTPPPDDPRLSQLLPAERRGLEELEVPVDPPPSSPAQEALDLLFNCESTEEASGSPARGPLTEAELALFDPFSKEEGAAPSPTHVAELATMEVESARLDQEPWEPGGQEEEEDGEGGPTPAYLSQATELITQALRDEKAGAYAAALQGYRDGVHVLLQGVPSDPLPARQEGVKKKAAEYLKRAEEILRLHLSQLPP
Chain of UniProt O95359 (O95359 whole entry, looked up): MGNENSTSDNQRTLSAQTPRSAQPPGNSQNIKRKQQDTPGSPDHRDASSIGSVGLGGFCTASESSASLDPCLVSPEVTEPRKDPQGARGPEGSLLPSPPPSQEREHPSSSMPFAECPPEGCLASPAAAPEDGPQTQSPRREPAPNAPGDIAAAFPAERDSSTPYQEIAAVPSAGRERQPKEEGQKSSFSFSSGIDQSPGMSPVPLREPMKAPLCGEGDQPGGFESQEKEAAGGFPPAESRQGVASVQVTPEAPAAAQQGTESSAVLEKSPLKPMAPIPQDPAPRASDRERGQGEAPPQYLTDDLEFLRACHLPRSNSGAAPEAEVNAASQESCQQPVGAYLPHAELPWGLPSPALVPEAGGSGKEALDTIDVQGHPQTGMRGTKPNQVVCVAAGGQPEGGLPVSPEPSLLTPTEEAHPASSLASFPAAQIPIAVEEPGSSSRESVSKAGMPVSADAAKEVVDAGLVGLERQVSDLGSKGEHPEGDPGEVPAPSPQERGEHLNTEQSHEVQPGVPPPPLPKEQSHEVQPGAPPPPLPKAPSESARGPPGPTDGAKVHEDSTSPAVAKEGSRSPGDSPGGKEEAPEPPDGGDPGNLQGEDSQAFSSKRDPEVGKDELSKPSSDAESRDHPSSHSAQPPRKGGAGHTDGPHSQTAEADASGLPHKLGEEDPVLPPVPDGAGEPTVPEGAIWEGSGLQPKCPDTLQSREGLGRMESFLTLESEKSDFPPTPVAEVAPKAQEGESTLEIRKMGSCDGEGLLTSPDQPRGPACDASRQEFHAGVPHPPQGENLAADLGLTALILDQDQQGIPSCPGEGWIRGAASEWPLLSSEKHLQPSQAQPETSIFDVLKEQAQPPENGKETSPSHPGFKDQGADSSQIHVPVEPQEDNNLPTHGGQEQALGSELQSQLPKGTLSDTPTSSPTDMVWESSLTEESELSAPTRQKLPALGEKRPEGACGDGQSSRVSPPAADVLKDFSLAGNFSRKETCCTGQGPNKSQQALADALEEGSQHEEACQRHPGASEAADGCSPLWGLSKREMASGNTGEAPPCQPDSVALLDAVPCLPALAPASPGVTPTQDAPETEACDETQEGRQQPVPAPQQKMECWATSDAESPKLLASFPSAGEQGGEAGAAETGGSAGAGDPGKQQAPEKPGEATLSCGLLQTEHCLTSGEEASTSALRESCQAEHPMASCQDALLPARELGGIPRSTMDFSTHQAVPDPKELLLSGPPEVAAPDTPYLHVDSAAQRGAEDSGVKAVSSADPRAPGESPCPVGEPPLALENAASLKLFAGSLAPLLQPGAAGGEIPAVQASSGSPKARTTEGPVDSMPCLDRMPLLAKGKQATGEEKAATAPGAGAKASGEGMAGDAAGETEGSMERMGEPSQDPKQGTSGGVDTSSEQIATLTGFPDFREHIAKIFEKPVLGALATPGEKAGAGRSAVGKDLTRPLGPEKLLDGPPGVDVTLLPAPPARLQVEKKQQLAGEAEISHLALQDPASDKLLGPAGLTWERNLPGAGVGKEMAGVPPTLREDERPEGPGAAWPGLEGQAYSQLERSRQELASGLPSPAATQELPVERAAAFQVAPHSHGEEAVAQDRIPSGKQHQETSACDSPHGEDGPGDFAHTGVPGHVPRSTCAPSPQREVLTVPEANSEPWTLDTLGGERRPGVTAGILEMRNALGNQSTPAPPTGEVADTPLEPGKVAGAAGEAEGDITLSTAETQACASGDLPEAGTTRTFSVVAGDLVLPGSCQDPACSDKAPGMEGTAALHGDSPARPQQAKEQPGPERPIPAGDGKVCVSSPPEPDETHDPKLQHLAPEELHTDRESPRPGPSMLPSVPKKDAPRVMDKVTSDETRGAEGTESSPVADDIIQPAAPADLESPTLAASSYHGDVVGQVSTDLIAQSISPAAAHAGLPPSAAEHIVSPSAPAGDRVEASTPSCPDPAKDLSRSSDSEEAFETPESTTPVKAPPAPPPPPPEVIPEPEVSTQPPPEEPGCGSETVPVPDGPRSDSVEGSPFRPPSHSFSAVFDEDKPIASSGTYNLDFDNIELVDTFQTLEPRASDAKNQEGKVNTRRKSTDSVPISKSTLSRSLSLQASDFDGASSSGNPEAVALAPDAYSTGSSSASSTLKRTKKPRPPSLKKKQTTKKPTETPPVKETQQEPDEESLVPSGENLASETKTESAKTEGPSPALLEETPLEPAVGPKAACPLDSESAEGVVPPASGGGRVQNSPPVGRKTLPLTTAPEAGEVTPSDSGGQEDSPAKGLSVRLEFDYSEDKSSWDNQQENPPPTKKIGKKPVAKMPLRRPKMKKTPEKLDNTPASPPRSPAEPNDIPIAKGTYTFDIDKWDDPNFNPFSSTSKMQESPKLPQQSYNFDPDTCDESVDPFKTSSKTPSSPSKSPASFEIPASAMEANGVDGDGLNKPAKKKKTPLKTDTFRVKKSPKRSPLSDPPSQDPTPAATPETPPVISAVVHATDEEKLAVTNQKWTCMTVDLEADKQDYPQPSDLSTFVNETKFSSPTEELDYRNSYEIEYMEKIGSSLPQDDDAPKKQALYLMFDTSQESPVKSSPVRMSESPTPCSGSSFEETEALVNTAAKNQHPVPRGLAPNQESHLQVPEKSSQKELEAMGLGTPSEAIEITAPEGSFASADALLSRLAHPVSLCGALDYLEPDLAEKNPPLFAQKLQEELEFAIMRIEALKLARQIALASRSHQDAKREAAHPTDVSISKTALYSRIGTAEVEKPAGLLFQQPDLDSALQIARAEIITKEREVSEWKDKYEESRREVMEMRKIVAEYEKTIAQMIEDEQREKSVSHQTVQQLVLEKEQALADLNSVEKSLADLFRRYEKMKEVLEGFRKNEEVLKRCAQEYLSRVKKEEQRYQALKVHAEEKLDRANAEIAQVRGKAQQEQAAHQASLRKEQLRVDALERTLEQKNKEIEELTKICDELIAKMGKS
Chain of UniProt Q01130 (Q01130 whole entry, looked up): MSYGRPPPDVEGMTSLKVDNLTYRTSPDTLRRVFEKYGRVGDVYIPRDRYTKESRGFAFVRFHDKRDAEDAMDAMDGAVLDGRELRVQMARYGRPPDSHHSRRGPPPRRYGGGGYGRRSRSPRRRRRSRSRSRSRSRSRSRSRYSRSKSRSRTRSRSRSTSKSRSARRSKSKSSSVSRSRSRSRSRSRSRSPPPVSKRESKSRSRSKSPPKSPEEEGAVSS
Chain of UniProt P20226 (P20226 whole entry, looked up): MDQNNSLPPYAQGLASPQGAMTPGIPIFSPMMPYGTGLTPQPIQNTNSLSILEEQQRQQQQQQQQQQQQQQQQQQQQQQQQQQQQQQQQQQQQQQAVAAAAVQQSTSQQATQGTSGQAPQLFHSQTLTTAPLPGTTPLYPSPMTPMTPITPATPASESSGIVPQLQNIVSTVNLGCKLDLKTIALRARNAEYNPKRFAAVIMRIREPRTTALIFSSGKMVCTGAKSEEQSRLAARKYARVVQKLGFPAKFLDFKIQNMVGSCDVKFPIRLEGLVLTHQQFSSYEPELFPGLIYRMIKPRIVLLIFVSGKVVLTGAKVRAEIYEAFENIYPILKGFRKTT

Target | log2 fold change [1] | log2 fold change (volasertib) | log2 fold change [2] | log2 fold change (epoxomicin) | log2 fold change [3] | log2 fold change [4] | log2 fold change [5] | log2 fold change (rosiglitazone) | log2 fold change [6] | log2 fold change [7]
SRSF7 (UniProt Q16629) | 0.18 | 0.215 | -0.039 | -0.171 | 0.03 | 0.181 | -0.085 | -0.172 | 0.218 | 0.175
SSRP1 (UniProt Q08945) | -0.121 | -0.412 (active) | 0.052 | 0.02 | -0.073 | 0.007 | 0.01 | 0.052 | -0.003 | -0.067
SYMPK (UniProt Q92797) | -0.341 | -0.5 (active) | -0.289 | 0.073 | -0.036 | -0.026 | 0.123 | 0.13 | 0.076 | -0.141
TEX264 (UniProt Q9Y6I9) | 0.016 | 0.356 | -0.073 | 0 | -0.201 | 0.499 | 0.098 | 0.039 | 0.182 | 0.262
SLC6A6 (UniProt P31641) | -0.011 | 0.01 | 0 | 0.135 | 0.024 | -0.053 | -0.012 | -0.011 | -0.02 | 0.084
TBP (UniProt P20226) | 0.087 | 0.073 | 0.095 | -0.332 | – | – | -0.227 | -0.035 | 0.001 | –
SRSF3 (UniProt P84103) | 0.198 | 0.313 | -0.075 | -0.213 | 0.028 | 0.189 | -0.139 | -0.115 | 0.18 | 0.233
SORT1 (UniProt Q99523) | -0.984 (active) | -1.34 (active) | -0.013 | 0.032 | -0.028 | 0.007 | 0.003 | 0.008 | -0.028 | -0.582 (active)
SLC38A7 (UniProt Q9NVC3) | -0.283 | -0.054 | -0.023 | 0.078 | -0.018 | 0.109 | -0.123 | 0.036 | – | -0.589
SSBP4 (UniProt Q9BWG4) | 0 | -0.056 | -0.036 | – | -0.116 | -0.009 | – | 0.162 | -0.238 | 0.036
TACC2 (UniProt O95359) | -0.013 | -0.048 | 0.014 | – | 0.012 | 0.041 | -0.069 | 0.039 | 0 | -0.044
SLC38A2 (UniProt Q96QD8) | 0.035 | 0.004 | -0.091 | -0.078 | 0.084 | – | -0.022 | 0.002 | -0.1 | –
SLC35A1 (UniProt P78382) | 0.148 | 0.118 | -0.034 | 0.018 | -0.002 | – | -0.056 | -0.013 | -0.191 | –
SMPD4 isoform 4 (UniProt Q9NXE4) | -0.067 | -0.076 | 0.068 | -0.008 | -0.049 | -0.081 | 0.036 | 0.075 | -0.075 | -0.32 (active)
SLC25A42 (UniProt Q86VD7) | -0.025 | 0.039 | -0.028 | 0 | 0.019 | 0.002 | -0.021 | 0.025 | 0.022 | 0.022
SLC39A11 (UniProt Q8N1S5) | 0.102 | 0.071 | 0.007 | – | 0 | -0.136 | -0.062 | -0.007 | -0.021 | 0.15

Target | log2 fold change [1] | log2 fold change (volasertib) | log2 fold change [2] | log2 fold change (epoxomicin) | log2 fold change [3] | log2 fold change [4] | log2 fold change [5] | log2 fold change (rosiglitazone) | log2 fold change [6] | log2 fold change [7]
SUMO1 (UniProt P63165) | 0.034 | -0.035 | -0.046 | -0.011 | 0.088 | 0.015 | 0.021 | 0.002 | 0.038 | 0.007
TM7SF3 (UniProt Q9NS93) | -0.136 | -0.178 | -0.074 | – | -0.006 | – | – | -0.022 | 0.025 | –
SRSF9 (UniProt Q13242) | 0.189 | 0.414 | -0.004 | -0.421 | 0.097 | 0.323 | -0.106 | -0.07 | 0.506 | 0.364
SRXN1 (UniProt Q9BYN0) | -0.031 | -0.083 | 0.027 | 0.069 | – | 0.159 | 0.046 | 0.124 | – | -0.199
STRN (UniProt O43815) | -0.031 | -0.031 | 0.026 | 0.046 | 0.007 | -0.046 | 0.02 | 0.003 | -0.031 | 0.073
SPTBN1 (UniProt Q01082) | 0.009 | -0.163 | 0.079 | -0.024 | -0.048 | 0.013 | 0.018 | 0.001 | 0.081 | 0.048
TMBIM6 isoform 2 (UniProt P55061) | -0.075 | -0.061 | -0.041 | 0.25 | -0.055 | – | 0.066 | -0.046 | -0.007 | –
TLK1 (UniProt Q9UKI8) | 0.017 | -0.088 | 0.02 | -0.018 | 0.01 | -0.054 | 0.033 | 0.026 | -0.086 | -0.037
SRSF2 (UniProt Q01130) | 0.087 | 0.134 | -0.027 | -0.069 | 0.047 | 0.022 | -0.082 | -0.024 | 0.045 | 0.054
SNX15 (UniProt Q9NRS6) | 0.177 | -0.223 | -0.023 | – | – | -0.016 | -0.045 | -0.051 | 0.119 | 0.039
SRCAP (UniProt Q6ZRS2) | 0.068 | -0.207 | -0.059 | – | 0.066 | -0.041 | 0.121 | 0.01 | -0.001 | -0.006
SYNE2 isoform 2 (UniProt Q8WXH0) | 0.039 | -0.025 | -0.145 | – | -0.181 | -0.274 | -0.044 | 0.053 | -0.021 | -0.025
TARS2 (UniProt Q9BW92) | -0.017 | -0.128 | 0.012 | 0.02 | 0.009 | -0.002 | -0.019 | 0.018 | -0.055 | -0.069
THADA (UniProt Q6YHU6) | -0.003 | -0.017 | 0.011 | -0.007 | 0 | 0.057 | 0.051 | 0.076 | -0.019 | -0.146
SNX5 (UniProt Q9Y5X3) | -0.136 | -0.129 | 0.076 | 0.05 | -0.026 | -0.099 | 0.027 | 0.069 | -0.001 | -0.289 (active)
SRFBP1 (UniProt Q8NEF9) | 0.208 | 0.157 | -0.094 | -0.047 | -0.088 | 0.049 | – | 0.078 | 0.117 | 0.277
